Rows were chosen to be rich in hits. Some 10% of all compounds tested hit in one or more screens of this group.
G9a block: blocks human histone lysine methyltransferase G9a; Q96KQ7; G9a H3K9 monomethylation, AlphaScreen, 2 h; Potency, µM (series often up to 102 µM), hits mostly inhibitors; AID 504332; actives 8.8% (n = 350,000); also: nearly all actives have a fitted effect of over 75% in size
Target sequence (Q96KQ7 913-1193 limits assumed): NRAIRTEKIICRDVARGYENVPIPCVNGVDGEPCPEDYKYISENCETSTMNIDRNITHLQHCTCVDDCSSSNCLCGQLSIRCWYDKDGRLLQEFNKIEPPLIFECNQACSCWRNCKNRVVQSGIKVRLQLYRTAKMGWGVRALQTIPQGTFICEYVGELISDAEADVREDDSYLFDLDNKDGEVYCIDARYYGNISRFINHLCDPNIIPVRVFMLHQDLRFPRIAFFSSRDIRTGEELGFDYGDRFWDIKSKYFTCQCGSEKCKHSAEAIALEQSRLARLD
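Enzyme 20 nM + cpd, 15 min RT; add b-H3K9 pep 500 nM / SAM 20 uM; 2 h RT; anti-H3K9me1 Ab 0.5 ug/mL + SA donor / anti-rabbit acceptor beads 20 ug/mL each, 10 min; AlphaScreen read.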
Six1-Eya2 blk: inhibitors of human Six1/Eya2 interaction | activity change, % (no concentration beside the values) | actives 0.56% (n = 360,000) | AID 651725 | Q15475+O00167 | AlphaScreen GST-Six1/His-Eya2 binding, biochemical; active compounds read low; in the data active = activity change below about -65%; inconclusive = mostly about -30% to -63%
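AlphaScreen with GST-Six1 and His-Eya2 (5X mix: 250 nM and 500 nM), glutathione donor and nickel acceptor beads; buffer 50 mM Tris pH 8.0, 300 mM NaCl, 1 mM TCEP; 1 h at 37 C in the dark.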
BAZ2B inh: BAZ2B (human) inhibition; Potency, µM (top dose mostly 114 µM), hits mostly inhibitors; Q9UIF8; AID 504333; AlphaScreen BAZ2B-H3K14Ac peptide displacement; actives 4.4% (n = 360,000); also: nearly all actives have a fitted effect of over 60% in size
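AlphaScreen displacement of biotin-H3(5-23)K14Ac peptide (50 nM final) from BAZ2B (50 nM final) in PBS pH 7.4, 0.01% Tween-20; complex preformed 30 min RT, then compounds (top 110 uM) 30 min RT, beads 20 min dark.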
JMJD2A Tudor inh: inhibitors of human JMJD2A Tudor domain; O75164; AlphaScreen JMJD2A-Tudor / H3K4me3 peptide binding; Potency, µM (titrated, usually from 114 µM), actives largely listed as inhibitors; actives 4.4% (n = 390,000); AID 504339; also: nearly all actives have a fitted effect of over 50% in size
CtBP-E1A inh: blocks the CtBP interaction with E1A. activity change, % (test concentration not listed). AlphaScreen GST-E1A/His-CtBP binding, 1536-well; active compounds read low. actives 0.49% (n = 340,000). AID 651724; in the data active = activity change below about -65%; inconclusive = mostly about -30% to -63%
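AlphaScreen with 125 nM GST-E1A and 125 nM His-CtBP (5X stocks) in Tris pH 8.0, 300 mM NaCl, BSA, Tween 20, TCEP. Compounds preincubated 2 h at 37 deg C, then glutathione donor/nickel acceptor beads added for 1 h at 37 deg C in dark.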
HP1b binding inh: HP1-beta chromodomain-methylated histone interaction inhibition. P83916. AlphaScreen HP1-beta / biotin-H3K9me3 peptide binding. Potency, µM (doses to about 114 µM), hits mostly inhibitors. actives 0.56% (n = 390,000); also: nearly all actives have a fitted effect of over 70% in size
Target sequence (P83916 whole entry, looked up): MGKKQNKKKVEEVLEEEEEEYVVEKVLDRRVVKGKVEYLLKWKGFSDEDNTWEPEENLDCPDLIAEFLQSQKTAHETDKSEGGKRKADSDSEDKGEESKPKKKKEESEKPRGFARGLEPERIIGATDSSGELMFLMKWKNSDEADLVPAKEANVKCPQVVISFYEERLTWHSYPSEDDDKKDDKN
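Compound inhibition of the preformed complex between 50 nM HP1-beta and 50 nM biotinylated H3K9me3 peptide was read by AlphaScreen. Buffer was PBS pH 7.4 with 0.01% Tween-20. Incubations ran 30 min at room temperature, with 10 ug/mL donor/acceptor beads.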
Hits are given with their value; i = inactive; ? = inconclusive; nt = no result given; ! = not active in a repeat; [ ] = another dose, or the depositor's remark. Unless noted, calls follow the shape of the dose curve; as a rule, active = well fitted inhibition curve with a large enough effect; inconclusive = small, poorly fitted or top-dose-only effect; inactive = no such curve, though single readings can be large or run the other way.

SMILES | G9a block | Six1-Eya2 blk | BAZ2B inh | JMJD2A Tudor inh | CtBP-E1A inh | HP1b binding inh
O=S(=O)(c1cccs1)n1nnc2ccccc21 | i | i | i | i | i | i
O=c1nc(N/N=C/c2ccccn2)cn[nH]1 | i | -90.9 | 2.51µM | 17.8µM | -90.5 | i
Cc1c(Br)c(-c2n[nH]c(=S)n2Cc2ccco2)nn1C | 10µM | i | i | ? | i | i
NCc1nc2cccnc2n1Cc1ccccc1Cl | ? | nt | nt | ? | nt | i
CCCOc1ccc(N2C(=O)C3ON(c4ccccc4)C(c4ccc(O)c(OC)c4)C3C2=O)cc1 (stereo not drawn) | 50µM | i | i | i | i | i
O=[N+]([O-])c1ccccc1CN1CCN(S(=O)(=O)Cc2ccccc2)CC1 | nt | i | 44.7µM | 0.794µM | i | ?
COc1ccc(/C=C2\Sc3ccc(C(=O)NCCN4CCCCCC4)cc3N(C)C2=O)cc1 | 22µM | i | ? | ? | nt | i
CCOC(=O)[C@]12CCC=C1N(Cc1ccc3c(c1)OCO3)C(=O)[C@H](CC(=O)NCCC(C)C)C2 | nt | i | nt | nt | i | nt
O=C1N=C(c2ccccc2)S/C1=C\c1cccs1 | 1.4µM | i | ? | 22µM | ? | i
COc1ccc(S(=O)(=O)N2CCC(n3c(C)nc4cccnc43)CC2)cc1Cl | i | nt | i | i | nt | i
Oc1ccc(N=Nc2ccc3c(c2)OCCO3)c(O)c1 | ? | i | ? | 40µM | i | i
COC1(OC)C(=N/O)/C(=N\O)CCC1O (stereo not drawn) | 11µM | i | ? | i | i | i
O=C1CN(S(=O)(=O)c2ccc3c(c2)OCCO3)CCN1S(=O)(=O)c1c(F)cccc1F | nt | nt | nt | i | nt | nt
CCOc1c(C)cc(-c2ncccc2O)cc1C | i | i | i | 89.1µM! | i | i
COCCCNC(=O)C(C)n1c2ccccc2c2cnn(C)c(=O)c21 (stereo not drawn) | i | nt | i | i | nt | i
Cc1nc2scc(C)n2c(=O)c1S(=O)(=O)Nc1ccc(N2CCN(C(=O)C(C)C)CC2)cc1 | i | i | i | 39.8µM! | nt | i
CN(C)S(=O)(=O)c1cccc(CSCc2cccc(S(=O)(=O)N(C)C)c2)c1 | i | i | i | i | i | i
CCCCOc1ccc(-c2csc(N)n2)cc1[N+](=O)[O-] | 8.91µM | i | ? | i | i | i
Cc1cc(F)ccc1S(=O)(=O)N1CCC2(CC1)OCCN2S(=O)(=O)c1cccs1 | i | i | i | i | i | i
S=c1[nH]nc(-c2cc(-c3ccsc3)n[nH]2)n1-c1cccc2ccccc12 | 8.9µM | i | ? | ? | ? | i
O=C(CC(=O)c1ccccc1)Nc1cccnc1Cl | i | i | i | i | i | i
Oc1ccccc1/C=N/Nc1ccccc1 | 8.9µM | i | i | i | i | i
O=c1c2ccccc2n(Cc2ccccc2F)c(=O)n1-c1cccc(F)c1 | i | nt | i | i | nt | i
CCn1cc2nc(SCC(=O)Nc3ccc(C)cc3C)n(Cc3ccc(C)cc3)c(=O)c2n1 | i | nt | ? | i | nt | i
CCc1nn(CC(=O)NCc2cccc(OC)c2)c(=O)c2cc3cc(F)ccc3n12 | ? | nt | i | i | nt | i
SMILES | G9a block | Six1-Eya2 blk | BAZ2B inh | JMJD2A Tudor inh | CtBP-E1A inh | HP1b binding inh
COc1ccc(NCc2cc(=O)oc3cc(NC(C)=O)ccc23)cc1 | i[2.33 µM] | i | i | i | i | i
CNC(=O)CSc1nnc(NC(=O)Nc2ccccc2)s1 | 15.8µM | nt | i | i | nt | i
N=c1c2c(ncn1Cc1ccco1)Oc1cc(O)ccc1C2c1ccccc1 (stereo not drawn) | nt | i | i | i | i | i
COCCCN=C1NN=C(c2cc(C)n(Cc3ccco3)c2C)CS1 | ? | i | ? | ? | i | i
CCN1/C(=C/C=C2/SC(=Nc3cccc4ncccc34)N(C)C2=O)Sc2ccccc21 | nt | i | nt | i | i | i
Cn1ncc2c(NCc3ccc(Cl)cc3)ncnc21 | i | nt | i | i | nt | i
O=C(Oc1ccc(C(=S)N2CCOCC2)cc1)c1ccc([N+](=O)[O-])cc1 | i[0.501 µM] | -83 | i | i | nt | i
COc1ccc(NC(=O)CSc2nnnn2C)c([N+](=O)[O-])c1 | i | i | i | i[11.4 µM] | nt | i
C/C=C/c1ccc(O)c(OC)c1 | 10µM! | i | ? | i | i | ?
